Hits are enriched below; roughly 4% of the tested compounds scored in any of these assays.
LMP1 NFkB inh: Epstein-Barr LMP1 NF-kappaB reporter inhibition; inhibition, % at 12.5 µM; LMP1-induced NF-kappaB luciferase reporter cells, luminescence; AID 504558; actives 0.69% (n = 350,000); in the data active = inhibition above about 41%; inconclusive = no clear call, values can overlap the other calls;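 also: 0% = neutral control wells and 100% = reference inhibitor control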
esBAF inh: blocks esBAF chromatin remodeling in mouse ES cells; Bmi1-luciferase knock-in reporter, 24 h; 100% = twice the neutral-well signal; actives 2% (n = 350,000); AID 602393; reporter increase, % at 12.5 µM; in the data active = activation above about 40%; inconclusive = no clear call, values can overlap the other calls;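 also: 0% = median of the plate's neutral control wells and 100% = double that signal; a rise in the Bmi1 reporter signal indicates esBAF inhibition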
TRPM1 prom inh: MITF TRPM1 promoter inhibition in SK-MEL-5 cells | SK-MEL-5 TRPM1 promoter luciferase, 24 h | inhibition, % at 12.5 µM | actives 0.83% (n = 330,000) | AID 488899;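 active = mean inhibition across replicates of 60% or more, whatever share of single replicates reaches that level; inconclusive = some that reach 60%, reason not given; inactive = mean inhibition across replicates below 60%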
Wnt bcat act: activators of Wnt/beta-catenin signaling | Wnt/beta-catenin reporter cell assay, activator, plate reader | activation, % at 9.35 µM | actives 1.2% (n = 300,000); in the data active = activation above about 30%, passing the limit was not always enough; inconclusive = no clear call, values can overlap the other calls;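 also: 0% = neutral control wells and 100% = positive control wells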
MITF act: activators of MITF-driven TRPM1 promoter activity in SK-MEL-5 cells. activation, % at 12.5 µM. SK-MEL-5 TRPM1-promoter luciferase, 24 h; % of positive control, neutral wells = 0. actives 0.75% (n = 300,000). AID 588334;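 active = mean activation of at least 80% with every replicate also reaching 80%; inconclusive = mean reaches 80% but some replicate falls short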;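 also: 0% = neutral control wells and 100% = parthenolide positive control wells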
C2C12 statin: suppression of simvastatin myotoxicity; rescue of ATP level, % at 7.49 µM; actives 0.78% (n = 330,000); AID 602340; C2C12 myotubes + simvastatin, ATP luminescence, 48 h; scaled: DMSO 0, geranylgeraniol control 100;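 active = mean ATP rescue above about 67%, or every replicate alone reaching that limit, limit read from the data, passing the limit was not always enough; inconclusive = no clear call, values can overlap the other calls; inactive = mean under the limit and some replicate under it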;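 also: myotubes were challenged with 10 µM simvastatin during compound exposure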
The depositor's hits bear a star; ? = inconclusive; / = no result shown; ! = not confirmed by another sample.

SMILES | LMP1 NFkB inh | esBAF inh | TRPM1 prom inh | Wnt bcat act | MITF act | C2C12 statin
BrC(=C\c1ccccc1)/C=N/n1cnnc1 | ? | / | 82.6* | 24.6 | -80.7 | /
COC(=O)c1[nH]c2cc(C)ccc2c1NC(=O)CN1CCOCC1 | -3.8 | / | -6.1 | 1.8 | 12.2 | /
COc1ccc(C(C)NC(=O)c2ccncc2)cc1 (stereo not given) | -6.4 | -3.7 | -7.8 | -2.1 | 7.6 | 3.8
CC(C)CCn1cnc2c(cnn2-c2ccc(F)cc2)c1=O | -1.6 | 45.9* | -22.4 | / | 23.5 | -12.7
COc1ccc(NC(=O)CCCn2c(=O)oc3ccccc32)cc1Cl | -33.2 | / | -147.3 | 16.9 | 153.6* | /
CC(=O)Cc1nsc(NC(=O)c2ccc(-c3cccc(C(F)(F)F)c3)o2)n1 | -2.4 | / | 6.0 | / | -7.0 | /
COc1ccc2oc(=N)c(C(=O)Nc3ccc(F)cc3)cc2c1 | -10.2 | / | -39.6 | 3.7 | 42.9 | /
O=C(/C=C/c1ccccc1)NC(=S)Nc1ccc(N2CCOCC2)c(Cl)c1 | 6.7 | / | -0.1 | 1.2 | 4.3 | /
Nc1c2ccccc2nc2ccccc12 | -20.1 | 5.9 | 84.0* | 69.3*! | -83.1 | 45.0
CC1CC(NC2=NCCS2)CC(C)(C)C1 (stereo not given) | -4.6 | / | 4.8 | -3.0 | -5.9 | /
Cc1cccc(NC(=O)CSc2nccn2C)c1 | -6.1 | / | -12.6 | / | 11.1 | /
COCCNC(=O)C1CC(c2ccc([N+](=O)[O-])cc2)=NO1 (stereo not given) | -8.9 | 3.6 | -4.0 | -1.3 | 10.2 | 8.4
O=C(CCC(=O)N1CCCCC1)Nc1nnc(C2CCCCC2)s1 | 5.9 | -3.2 | 10.0 | 2.2 | -3.9 | 2.3
COc1ccc(NC(=S)NC(=NS(=O)(=O)c2ccc(Cl)cc2)c2ccccc2)cc1 | -32.0 | 112.9* | -56.6 | 12.9 | 56.7 | -12.1
COc1ccc(-c2cc3cc(F)ccc3cn2)cc1 | -53.1 | 5.1 | -60.8 | 43.3* | 67.1 | 6.9
CCC(=O)Nc1ccc(NC(=O)c2cccc(OC)c2)nc1 | -9.8 | 32.9 | -71.8 | / | ? | -22.9
Cc1ccc(-c2csc(NC(=O)CSC3=NCCS3)n2)cc1 | 1.6 | 44.9* | -38.4 | 21.8 | / | 7.9
CCC(NC(=O)c1cc(COc2ccc(OC)cc2Cl)on1)c1ccncc1 (stereo not given) | -20.7 | 46.9* | -44.7 | 18.9 | 49.8 | 5.6
COc1cccc2c1-c1c(C(=O)O)cccc1C2=O | 3.5 | -3.2 | -10.4 | -0.1 | / | 12.7
COCCn1c(-c2ccccc2)csc1=Nc1cccnc1 | -6.8 | / | 4.5 | -1.3 | -0.9 | /
O=C(N1CCOCC1)N1CCN(S(=O)(=O)N2CCOCC2)CC1 | -5.1 | 0.5 | 14.9 | 0.9 | -11.3 | 113.7*
COc1cccc(S(=O)(=O)Nc2ccc3c(c2)OC[C@@H](C)N(C(=O)Cc2cccnc2)C[C@@H](C)[C@H](OC)CN(C)C3=O)c1 | / | -7.5 | / | / | / | 12.7
CSCC(=O)Nc1nc(-c2ccc3c(c2)OCCO3)cs1 | -39.0 | / | -47.3 | 13.2 | 44.0 | /
c1ccc(Oc2cc(-n3cncn3)ncn2)cc1 | -21.8 | / | -18.4 | 6.4 | 15.9 | /
COc1ccc(O)c(C(=O)CC(=O)c2ccc(F)cc2)c1 | 29.0 | / | 18.9 | / | -19.1 | 3.4
SMILES | LMP1 NFkB inh | esBAF inh | TRPM1 prom inh | Wnt bcat act | MITF act | C2C12 statin
CC(C)Cn1cnc2c(SCc3ccccn3)nc(N)nc21 | -4.9 | 5.6 | -9.2 | 7.3 | 7.9 | -0.1
C[C@@H]1CN([C@H](C)CO)C(=O)c2cc(NS(=O)(=O)c3ccc(Cl)cc3)ccc2O[C@@H](C)CCCCO[C@@H]1CN(C)Cc1ccccc1 | / | -17.1 | / | / | / | /
CC(=O)c1c(C)[nH]c(C(=O)OCC(=O)C(C)(C)C)c1C | -2.6 | / | 6.1 | -0.1 | -6.8 | /
O=C(CN1C(=O)CCC1=O)Nc1nc(-c2nc3ccccc3s2)cs1 | -1.6 | 39.5 | -87.0 | 9.8 | 92.0* | /
O=C(CCSc1ccc(Cl)cc1)N1CCCCCC1 | -27.7 | 86.0* | -66.4 | / | 73.9 | 2.5
COC(=O)N(C)c1nc2ccccc2s1 | -5.1 | 27.1 | -34.7 | / | 38.8 | -8.0
Cc1ccc(S(=O)(=O)N2CCCCC2)cc1NC(=O)Cn1cnnn1 | -2.4 | 0.7 | -12.2 | -1.6 | 8.2 | -3.1
COCc1nc(-c2ccc(-c3ccccc3)nc2OC)no1 | -23.5 | 66.4* | -75.0 | 48.7* | / | -8.1
C[C@@H](NCCCn1cnc2c(OCc3ccccc3)ncnc21)c1cccc2ccccc12 | 1.3 | 0.4 | 68.8* | 1.2 | -67.8 | -5.3
COc1ccc(N=Nc2cc(C)ccc2O)cc1 | -19.5 | / | -50.0 | 53.8* | 60.0 | /
Cc1cc(C)nc(NC(=O)/C=C/c2cccs2)c1 | -13.9 | 81.0* | -70.1 | 16.1 | 74.7 | -11.8
CC1Cn2c(nc3sc4c(c3c2=O)CCC4)N1CCO (stereo not given) | -29.4 | / | 1.4 | / | / | /
Cn1ccnc1SCC(=O)Nc1ccccc1 | -4.8 | -0.4 | -5.7 | / | 8.1 | 136.9*
Cc1cccc(OCCCCc2c(C)n[nH]c2C)c1C | 1.4 | 3.5 | -2.7 | -1.5 | -0.5 | 103.5*
NC(N)=NC(=O)c1nc(Cl)c(N2CCCCCC2)nc1N | 74.0* | 58.6* | -125.4 | 21.1 | 126.0* | -36.2
C[C@H](CO)N1C[C@H](C)[C@H](CN(C)Cc2ccc(F)cc2)Oc2cc(C#CC(C)(C)O)ccc2S1(=O)=O | / | 3.5 | / | / | / | 1.1
CN(C)CCN1C(=O)C(=O)/C(=C(/O)c2ccc3c(c2)OCCO3)C1c1ccccn1 (stereo not given) | -7.1 | 9.5 | 0.1 | 37.2* | 0.1 | -4.4
Cc1cc(C)n(CCC(=O)N/N=C/c2ccc(Br)c([N+](=O)[O-])c2)n1 | 5.5 | 3.3 | 11.4 | 36.4* | -6.0 | -6.8
Oc1ccc(Oc2ccc3c(C(F)(F)F)cc(C(F)(F)F)nc3n2)cc1 | 47.7* | -1.3 | 55.2 | 1.6 | -54.2 | 11.6
O[C@H]1CN(CC2CCCCC2)[C@@H](c2ccc(Cl)cc2)C[C@@H]1n1cc(C2CC2)nn1 | 8.0 | -8.3 | / | -1.8 | / | 3.1

Source: PubChem BioAssay
